Ten molecules from PubChem BioAssay (NCATS) can be followed below.

Experiment [1] in a line: qHTS profiling of the MIPE4 collection as inhibitors of Plasmodium falciparum (DD2) proliferation (AID 743345). Conditions: P. falciparum Dd2 in erythrocytes, SYBR Green DNA, 72 h; at 28.5 µM (top of the series) unless noted. Put shortly: (§1)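 Erythrocytes infected with P. falciparum (0.3% parasitemia, 2.5% hematocrit) incubated with compounds 72 h at 37 C, 5% CO2. Lysis with saponin/Triton buffer containing SYBR Green I, overnight at room temperature in the dark; DNA fluorescence (485/535 nm) normalised to 0.29 uM artemisinin and DMSO.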
On the technique in general: Quantitative high-throughput screening tests each substance at several concentrations.

The nature of experiment [2]: qHTS profiling of the MIPE4 collection as inhibitors of Plasmodium falciparum (HB3) proliferation (AID 743347).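 Note: plate controls were DMSO vehicle wells for no effect and artemisinin wells for full effect.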 The note with it: P. falciparum HB3 in erythrocytes, SYBR Green DNA, 72 h; at 28.5 µM (top of the series) unless noted. Put shortly: as §1
Experiment [3] is described as follows: High-throughput drug toxicity screening in the BPDCN cell line Gen2.2 (AID 1224824).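 Note: cells exposed to compounds for 48 h before reading.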 The note with it: Gen2.2 BPDCN cells; at 45.8 µM (top of the series) unless noted. Put shortly: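 Seed 500 exponentially growing Gen2.2 cells/well; add compounds by pin tool; incubate 48 h, 37 °C, 5% CO2; add CellTiter-Glo, 15 min RT; read luminescence. % activity vs DMSO (100%) and bortezomib (0%).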

Experiment [4] can be described thus: High-throughput drug toxicity screening in the BPDCN cell line Cal-1 (AID 1224825). Conditions: Cal-1 BPDCN cell viability, qHTS; at 45.8 µM (top of the series) unless noted. Put shortly: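 Exponentially growing Cal-1 cells, 500 per well in phenol red-free RPMI with 10% FBS, were exposed to compounds for 48 h at 37 °C, 5% CO2. Viability was read by CellTiter-Glo luminescence and normalised to DMSO (100%) and 9.2 uM bortezomib (0%).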

A short description of experiment [5]: qHTS assay for measurement of the activity of small molecule inhibitors on Zika virus induced Caspase-3 activity in human iPSC derived neural progenitor cells (hNPCs) (AID 1224857; active = well fitted inhibition curve with a large enough effect; note: % of control where 0% means no effect; nearly all actives have a fitted effect of over 65% in size). Put shortly:
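Percent inhibition of virus-induced caspase-3/7 luminescence (Caspase-Glo), scaled between uninfected cells and Zika-infected cells. hNPCs received compound 1 hr before ZIKV at 2 FFU/cell, with 6 hours infection at 37 C.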

A short description of experiment [6]: qHTS assay for measurement of the activity of small molecule inhibitors on Zika virus induced Caspase-3 activity in human astrocytoma cells (AID 1224859; active = well fitted inhibition curve with a large enough effect;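 note: plate controls were ZIKV-infected untreated cells for no effect and uninfected cells for full effect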). Put shortly: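 Luminescent caspase-3/7 read-out (30 min reagent, room temperature) in human SNB-19 cells infected 6 h with ZIKV (2 FFU/cell) after 1 h compound pre-incubation; Data were normalised to uninfected and infected wells.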

Experiment [7] is described as follows: qHTS Screen of the MIPE 4.0 Collection Against Ewings Sarcoma (TC71) (AID 1259253; active = well fitted inhibition curve with a large enough effect; note: nearly all actives have a fitted effect of over 40% in size; note: potency is the fitted concentration of half-maximal effect). Put shortly: (§2)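 Compound titrations go onto adherent log-phase cells 4 h after seeding, incubate 48 h at 37C, then CellTiter-Glo luminescence reports viability relative to DMSO and cell-free controls.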
A short description of experiment [8]: qHTS profiling of the MIPE4 collection as inhibitors of Plasmodium falciparum (3D7) proliferation (AID 743344).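 Note: scaled between DMSO vehicle wells and 0.29 µM artemisinin as full inhibition.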 The note with it: P. falciparum 3D7 in erythrocytes, SYBR Green DNA fluorescence, 72 h; at 28.5 µM (top of the series) unless noted. Put shortly: as §1
Experiment [9] can be described thus: qHTS profiling of the MIPE4 collection as inhibitors of Plasmodium falciparum (DD2) proliferation (Rep 2) (AID 743346). The note with it: P. falciparum Dd2 in erythrocytes, SYBR Green DNA, 72 h; at 28.5 µM (top of the series) unless noted. Put shortly: as §1
A short description of experiment [10]: qHTS Screen of the MIPE 4.0 Collection Against Ewings Sarcoma (EW8) (AID 1259255; active = well fitted inhibition curve with a large enough effect;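 note: 100% = DMSO-treated cells and 0% = medium-only wells without cells; nearly all actives have a fitted effect of over 35% in size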). Put shortly: as §2
Experiment [11] can be described thus: qHTS Screen of the MIPE 4.0 Collection Against Ewings Sarcoma (TC32) (AID 1259256; active = well fitted inhibition curve with a large enough effect; note: nearly all actives have a fitted effect of over 45% in size; note: potency is the fitted concentration of half-maximal effect). Put shortly:
as §2

Records with an inconclusive call do not appear. Activity calls are given as the source filed them. Unless noted, the rule behind the calls is not given here.

Turning to `COc1ccc2c3c1OC1C[C@@H](O)C=C[C@@]31CCN(C)C2` (stereo partly specified), the parasite growth remaining, % of DMSO control (lower = more inhibition) in [1] turned out to be 100%. In addition, in experiment [2], the growth, % of control came to 69.6%. Moreover, in [3], the cell viability, % of control (lower = more cytotoxic) came to 113%. Besides, the viability (% of control) in [4] was determined as 96.5%. In addition, the Potency entry in experiment [5] and in experiment [6] was “inactive” each time. The Potency in experiment [7] is 20.9 µM (active).
Molecule `NC1=N[C@@]2(c3cc(NC(=O)c4ccc(F)cn4)ccc3F)COC[C@@H]2CS1` returned a parasite growth, % of DMSO control in experiment [8] of 23.2%. Also, the parasite growth remaining, % of DMSO control (lower = more inhibition) in experiment [1] worked out at 20.8%. Besides, the parasite growth, % of control (lower = inhibition) in experiment [9] was determined as 26.1%. In experiment [2], the growth, % of control was determined as 20.1%. The cell viability, % of control (lower = more cytotoxic) in [3] worked out at 21.6%. Further, the viability (% of control) in [4] was 12.9%. In addition, the Potency entry in experiment [5], in [6], in [10] and in experiment [11] was “inactive” each time.
Turning to `CC=CCC=CCCC(=O)[C@H]1O[C@@H]1C(N)=O`, in experiment [3], the cell viability, % of control (lower = more cytotoxic) is 7.55%. Moreover, in experiment [4], the viability (% of control) was 15.5%. In addition, the Potency result in experiment [5] and in experiment [6] was “inactive” each time.
In [8], `COc1ccc(Cc2ccc(NC(N)=O)cc2)cc1-c1cccc(Cl)c1` yielded a parasite growth, % of DMSO control of 61.7%. The parasite growth remaining, % of DMSO control (lower = more inhibition) in [1] amounted to 89.9%. Moreover, the parasite growth, % of control (lower = inhibition) in experiment [9] was 38.4%. Also, in experiment [2], the growth, % of control was 69.6%. Besides, the cell viability, % of control (lower = more cytotoxic) in experiment [3] was 234%. Besides, the viability (% of control) in experiment [4] amounted to 91.3%. The Potency entry in [5] and in experiment [6] was “inactive” in each case. Further, the Potency in [7] is 18.7 µM (active); in experiment [11] it was 23.5 µM (active).
Take `Cc1ccc(/C=N/NC(=O)c2ccccc2Oc2ccccc2)o1`: in experiment [8], the parasite growth, % of DMSO control stood at 82.9%. Besides, the parasite growth remaining, % of DMSO control (lower = more inhibition) in experiment [1] worked out at 103%. Also, the parasite growth, % of control (lower = inhibition) in experiment [9] is 120%. Moreover, in [3], the cell viability, % of control (lower = more cytotoxic) was found to be 76%. In addition, the viability (% of control) in experiment [4] amounted to 18.6%. Moreover, the Potency entry in experiment [5], in experiment [6] and in experiment [11] was “inactive” throughout. The Potency in experiment [7] was 20.9 µM (active).
`CC1(C)CCC(CN2CCN(c3ccc(C(=O)NS(=O)(=O)c4ccc(NCC5CCOCC5)c([N+](=O)[O-])c4)c(Oc4cnc5[nH]ccc5c4)c3)CC2)=C(c2ccc(Cl)cc2)C1` gave a parasite growth, % of DMSO control in [8] of 18.2%. Moreover, the parasite growth remaining, % of DMSO control (lower = more inhibition) in experiment [1] was 76.7%. In addition, the parasite growth, % of control (lower = inhibition) in experiment [9] was determined as 24.1%. In addition, the growth, % of control in experiment [2] amounted to 6.5%. In experiment [3], the cell viability, % of control (lower = more cytotoxic) turned out to be 37.9%. Besides, the viability (% of control) in experiment [4] was 24.1%. The Potency entry in [5] and in [6] was “inactive” throughout. The Potency in experiment [7] is 23.5 µM (active).
Consider `O=C(NC1CCOCC1)c1ccc(-c2cc(-c3cn[nH]c3-c3ccccn3)ccn2)cc1`, for which, in [8], the parasite growth, % of DMSO control was 17.3%. The parasite growth remaining, % of DMSO control (lower = more inhibition) in experiment [1] turned out to be 82.7%. The parasite growth, % of control (lower = inhibition) in experiment [9] worked out at 40.9%. This molecule gave a growth, % of control in experiment [2] of 47.3%. Also, the cell viability, % of control (lower = more cytotoxic) in experiment [3] is 724%. Besides, in experiment [4], the viability (% of control) is 131%. Further, the Potency entry in experiment [5], in [6], in [10] and in experiment [11] was “inactive” in each case.
`COc1cc(O)c2c(c1)C(=O)c1cc(C)cc(O)c1C2=O`: the parasite growth, % of DMSO control in experiment [8] amounted to 81.1% [at 9.64 µM]. Moreover, the parasite growth remaining, % of DMSO control (lower = more inhibition) in experiment [1] was determined as 92.9% [at 9.64 µM]. Further, in experiment [9], the parasite growth, % of control (lower = inhibition) amounted to 84.4% [at 9.64 µM]. In [2], this molecule came in with a growth, % of control of 47.7% [at 9.64 µM]. In experiment [3], the cell viability, % of control (lower = more cytotoxic) was 154% [at 23.2 µM]. Moreover, the viability (% of control) in experiment [4] is 101% [at 23.2 µM]. The Potency entry in experiment [5], in experiment [6], in experiment [7] and in [11] was “inactive” throughout.
In experiment [8], `CC1(C)S[C@H]2[C@H](NC(=O)[C@@H](N)c3ccc(O)cc3)C(=O)N2[C@@H]1C(=O)O` yielded a parasite growth, % of DMSO control of 7.42%. Also, the parasite growth remaining, % of DMSO control (lower = more inhibition) in experiment [1] worked out at 103%. Besides, in experiment [9], the parasite growth, % of control (lower = inhibition) worked out at 8.21%. In addition, the cell viability, % of control (lower = more cytotoxic) in experiment [3] came to 125%. In addition, the viability (% of control) in experiment [4] is 19.4%. Also, the Potency entry in experiment [5], in [6] and in [10] was “inactive” each time.
In turn, `CCOC(=O)C1=C(N)Oc2ccc(Br)cc2C1C(C#N)C(=O)OCC` (stereo unspecified) returned a parasite growth, % of DMSO control in experiment [8] of 91.3%. For the same molecule, the parasite growth remaining, % of DMSO control (lower = more inhibition) in experiment [1] was determined as 95.8%. The parasite growth, % of control (lower = inhibition) in [9] stood at 93.2%. For the same molecule, the cell viability, % of control (lower = more cytotoxic) in experiment [3] was found to be 3.23%. In addition, in experiment [4], the viability (% of control) was 9.05%. Besides, the Potency result in [5] and in experiment [6] was “inactive” in each case. For the same molecule, the Potency was 23.5 µM (active) in experiment [7] and 37.2 µM (active) in experiment [11].
